GC-A act: GC-A stimulated cGMP production enhancers – HEK293 GC-A cells, cGMP TR-FRET, EC30 ANP, primary screen | hit rate 0.14% among 370,000 | activation, % at 10 µM | AID 1671463, 2021 | 0% at EC30 ANP, 100% saturating ANP | Atrial natriuretic peptide receptor 1 (Homo sapiens), P16066; in the data active = activation above about 40%
NOD2-RIPK2 inh: NOD2-RIPK2 binding disruptors in cells, primary screen, fluorescence, CHO cells, BLA complementation; hit rate 0.38% among 360,000; inhibition, % at 4.98 µM; CCF4 ratio; AID 624267, 2012; in the data active = inhibition above about 21%;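 also: 0% = vehicle only and 100% = reference blocker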
Neddyl block: inhibitors of cullin neddylation, primary screen, biochemical, TR-FRET, uHTS, NAE and Ubc12; NEDD8-conjugating enzyme Ubc12 (Homo sapiens) + NEDD8-activating enzyme E1 regulatory …; inhibition, % at 25 µM; hit rate 0.58% among 360,000; in the data active = inhibition above about 36%
GC-B act: human GC-B receptor activators, primary screen, HEK293 GC-B cells, cGMP TR-FRET, EC30 CNP | 0% at EC30 CNP, 100% saturating CNP | activation, % at 10 µM | hit rate 0.11% among 370,000 | AID 1920062, 2024;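 active = activation at 10 µM reaching about 35% in either raw or pattern-adjusted values, limit read from the data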
TLR9-MyD88 block: inhibitors of TLR9-MyD88 association in cells, primary screen, cell-based, CHO, BLA complementation, fluorescence. CCF4 FRET ratio. inhibition, % at 4.98 µM. hit rate 0.21% among 340,000. Toll-like receptor 9 (Homo sapiens) + Myeloid differentiation primary response protein …;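 active = inhibition above the mean over all tested compounds plus 3 SD, cut at about 21% in these data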;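 also: 0% = DMSO only wells and 100% = clavulanate BLA inhibitor control wells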
TLR4 MyD88 comp: inhibitors of TLR4-MyD88 association in cells, primary screen, cell-based, HeLa CL3-4, BLA complementation, FRET ratio; HeLa CL3-4 TLR4/MyD88 BLA complementation; inhibition, % at 8.4 µM; hit rate 0.18% among 200,000; AID 861, 2007; in the data active = inhibition above about 25%;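 also: 0% = vehicle and 100% = reference inhibitor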
TLR9-MyD88 cf: TLR9-MyD88 association inhibitors, retest, confirmation, cell-based, CHO, BLA complementation, fluorescence, triplicate; CCF4 FRET ratio; hit rate 51% among 680; inhibition, % at 4.98 µM; AID 540250, 2011; shares compounds with TLR9-MyD88 block;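 active = mean inhibition across three repeats above about 21% taken from the earlier screen, limit read from the data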;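 also: blue over green emission ratio reports constitutive TLR9 MyD88 association via BLA complementation; 0% = DMSO vehicle wells and 100% = clavulanate BLA inhibitor wells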
BLA counter-1: beta-lactamase reporter inhibitors in CHO cells, artefact control for TLR9-MyD88 binding inhibitor project, cell-based, fluorescence; shares compounds with TLR9-MyD88 block; CHO-BLA cells, CCF4 FRET ratio, BLA reporter; inhibition, % at 4.98 µM; hit rate 7% among 680; AID 540251, 2011;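 active = mean inhibition above a 50% cutoff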;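 also: counterscreen of TLR9-MyD88 hits on CMV-driven BLA in CHO-K1 cells; 0% = DMSO alone and 100% = clavulanate blocking BLA; higher means less blue over green ratio so more BLA blockade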
TLR9 CHO cytotox: CHO cell viability loss – luminescence, single concentration, cytotoxicity control for TLR9-MyD88 binding inhibitor project; shares compounds with TLR9-MyD88 block; TLR9-MyD88 CHO cells cytotoxicity; inhibition, % at 4.98 µM; hit rate 39% among 680; in the data active = inhibition above about 11%
NOD2-RIPK2 conf: NOD2-RIPK2 binding disruptors, retest, confirmation, fluorescence, CHO cells, BLA complementation, triplicate; shares compounds with NOD2-RIPK2 inh; CCF4 FRET; inhibition, % at 4.98 µM; hit rate 70% among 1,200; AID 624370, 2012;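 active = mean inhibition across replicates above a set limit taken from the earlier primary screen, cut at about 21% in these data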;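 also: 0% = DMSO-only wells and the high end = clavulanate BLA-blocked wells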
BLA counter-2: hits BLA reporter in NOD2-RIPK2 inhibitor counterscreen; CHO BLA reporter, CCF4 FRET ratio; inhibition, % at 4.98 µM; shares compounds with NOD2-RIPK2 inh; AID 624371; hit rate 57% among 1,200;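 active = mean inhibition above the low-control mean inhibition plus three low-control SD, cut at about 11% in these data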;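 also: 0% = DMSO only wells and 100% = clavulanate high control wells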
Active calls of the source: *. Sampled rows, rich in hits. Any-hit rate of the full collection: about 1.2%.

For CCOc1cc(N(CC)CC)ccc1/C=C(/C#N)c1nc2ccccc2[nH]1 the results were GC-A act 8, NOD2-RIPK2 inh 8, Neddyl block -281, GC-B act 13, TLR9-MyD88 block 9 and TLR4 MyD88 comp 13.
O=C(c1ccccc1Cl)N(Cc1ccc(Cl)c(Cl)c1)N1C(=O)CCCC1=O was read as GC-A act -3, NOD2-RIPK2 inh 14, Neddyl block -8, GC-B act 0, TLR9-MyD88 block 7 and TLR4 MyD88 comp 10.
For CN1C(=O)[C@H]2[C@@H](/C=C/c3ccccc3)N3C(=O)CN(CCO)C(=O)[C@@]3(C)[C@H]2C1=O the results were GC-A act 2, NOD2-RIPK2 inh -1, Neddyl block -17, GC-B act 9 and TLR9-MyD88 block -1.
`COc1ccc(CC(=O)N2CCN(C(=O)Cc3ccc(OC)cc3)CC2)cc1` gave GC-A act 0, NOD2-RIPK2 inh -25, Neddyl block 3, GC-B act 0, TLR9-MyD88 block -2 and TLR4 MyD88 comp -7.
CC1(c2nnnn2-c2ccc3c(c2)OCCO3)CSCC(=O)N1CCc1c[nH]c2ccccc12 (configuration not stated) was read as GC-A act -6 and GC-B act -3.
`Nc1cccc2c1C(=O)N(CCOc1ccc(F)cc1)C2=O` gave GC-A act 9, NOD2-RIPK2 inh 22*, Neddyl block -10, GC-B act -2, TLR9-MyD88 block 23*, TLR9-MyD88 cf 15, BLA counter-1 18, TLR9 CHO cytotox 3, NOD2-RIPK2 conf 33* and BLA counter-2 44*.
`Cc1cccc(NC(=S)NCc2ccc3c(c2)OCO3)c1C` gave GC-A act 1, NOD2-RIPK2 inh 3, Neddyl block -4, GC-B act 3, TLR9-MyD88 block -1 and TLR4 MyD88 comp -2.
For O=C(N/N=C/c1c(O)n(-c2ccc(Cl)cn2)c(=O)c2ccccc12)c1ccncc1 the results were GC-A act -1, NOD2-RIPK2 inh 14, Neddyl block -20, GC-B act 0, TLR9-MyD88 block 21*, TLR4 MyD88 comp 13, TLR9-MyD88 cf 8, BLA counter-1 10 and TLR9 CHO cytotox -5.
`CSc1ccc(/C=N/n2c(COc3ccccc3)n[nH]c2=S)cc1` gave GC-A act -5, NOD2-RIPK2 inh -2, Neddyl block -12, GC-B act -3, TLR9-MyD88 block 22*, TLR9-MyD88 cf -1, BLA counter-1 1 and TLR9 CHO cytotox 6.
